Out of some 13,000 compounds screened, about 3,200 (25%) showed an effect of 50% or more. The list shows a part of the results.
system: P. falciparum stage V gametocytes; set-up: BacTiter-Glo ATP luminescence viability of purified stage V gametocytes in 384-well plates, per cent inhibition versus DMSO; conditions: 48 h, 5 µM; inhibitor

SMILES	% Inhibition
NC(=O)c1cc2nc(Nc3ccc(F)cc3)nc(NC3CCC3)c2[nH]1 [TCMDC-137003]	-67.45%
COc1ccc2ncc(C)c(CCN3CCC(NCc4ccc5c(n4)NC(=O)CS5)CC3)c2c1 [TCMDC-134648]	44.1%
COCCn1c(-c2nc(-c3ccc(F)cc3)cnc2N)nc2ccccc21 [TCMDC-138875]	21.39%
CC(=O)N(Cc1cccc(-c2cccc(CNCc3ccc4c(c3)OCO4)c2)c1)C1CCN(Cc2ccccc2)CC1 [TCMDC-140529]	-13.98%
O=S(=O)(Nc1cccc(CCN2CCC(N3CCCCC3)CC2)c1)c1ccc(Oc2ccccc2)nc1 [TCMDC-134073]	14.52%
C=CC[C@H](C[C@H](O)[C@H](Cc1ccccc1)NC(=O)c1ccc(-n2cccn2)cc1)C(=O)NC1CCCCC1 [TCMDC-141420]	10.16%
Cc1cc(NCCC(=O)NCCc2ccccc2)nc(NCCc2ccc(F)cc2)n1 [TCMDC-134782]	63.79%
CCOC(=O)C1=C(C)N=c2sc(=Cc3ccccc3O)c(=O)n2C1c1ccc(OC)c2ccccc12 (centres unmarked) [TCMDC-124109]	14.77%
CC(=O)Nc1ccc(OCCCCN(Cc2ccccc2C(F)(F)F)c2ccc(C(F)(F)F)c(C#N)c2)c(Cl)c1 [TCMDC-133358]	47.4%
CC1CN(CC(O)Cn2c3ccc(Br)cc3c3cc(Br)ccc32)CC(C)O1 (centres unmarked) [TCMDC-124072]	94.88%
Cc1cccc(C)c1CNc1cccc(-c2nc(C)c(C)[nH]2)c1 [TCMDC-133434]	-88.3%
CN(C)C(=O)c1cc(CNCc2ccccc2)ccc1-c1cccc(CNCc2ccc(-c3ccccc3)cc2)c1 [TCMDC-139617]	33.8%
CC(C)(C)c1ccc(C(=O)N2CCC3(CC2)C(=O)N(CC(=O)NCC2CCCO2)CN3c2ccccc2)cc1 (centres unmarked) [TCMDC-125172]	-58.74%
CN(C)C(=S)N=Nc1c(O)[nH]c2ccccc12 [TCMDC-124262]	-39.06%
O=[N+]([O-])c1ccc(Nc2nc(N/N=C/c3ccc(-c4ccc([N+](=O)[O-])cc4)o3)nc(Nc3ccccc3)n2)cc1 [TCMDC-123858]	-4.596%
O=S(=O)(NCCN1CCCC1)c1ccc(-c2ccc(CN3Cc4ccccc4C3)cc2)s1 [TCMDC-132286]	9.199%
COc1cc(NC(=O)/C=C/c2cccc3ccoc23)ccc1OCCN(C(C)C)C(C)C [TCMDC-139958]	3.846%
COc1cc(NC(=O)c2cc([N+](=O)[O-])ccc2NC(=O)CNC2CCCC(C)C2C)cc(OC)c1 (centres unmarked) [TCMDC-125300]	-31.14%

SMILES	% Inhibition
O=C(Nc1ccc(Oc2ccccc2)cc1)N1CCC(CCN2CCC(c3c[nH]c4ccccc34)CC2)CC1 [TCMDC-140190]	106%
OCCC1CCN(Cc2ccc(-c3ccc(-c4nc5ccccc5[nH]4)cc3)cc2)CC1 [TCMDC-133905]	-1.76%
O=C(/C=C/c1ccc(Cl)c(Cl)c1)NCCCCCN1CCC(C(=O)Nc2ccc(Cl)cc2)CC1 [TCMDC-136116]	-21.25%
Cc1cccc2nc(-c3ccc(-c4cccc(CNCc5ccc(CN)cc5)c4)s3)[nH]c12.O=C(O)C(F)(F)F [TCMDC-132812]	115.3%
COc1ccc(-c2ccc(NC(=O)c3cccc(Cl)c3)cc2)cc1CN(C)CCO [TCMDC-132527]	86.37%
COc1ccc(CNCc2ccsc2)cc1-c1ccc(OC)c(S(=O)(=O)NCCN2CCCC2)c1 [TCMDC-132296]	104.6%
Cc1c(-c2ccccc2)ccc2[nH]cc(CC#N)c12 [TCMDC-139748]	49.07%
Cc1noc(C)c1-c1cccc(CNCc2ccc(-c3ccc(-c4nc5cc(C(F)(F)F)ccc5[nH]4)s3)cc2)c1.O=C(O)C(F)(F)F [TCMDC-133062]	33.98%
CCCCCCC(N)c1ccc(OCCCOc2ccc(C(N)CCCCCC)cc2)cc1 (centres unmarked) [TCMDC-137621]	121.4%
COc1cc2c(cc1C(F)(F)F)N(C(=O)Nc1cc(OC(F)(F)F)cc(-c3cccnc3)c1)CC2 [TCMDC-139046]	-1.066%
O=C(Nc1ccccc1O)C1CCN(c2ncnc3cc(-c4ccc(F)cc4)sc23)CC1 [TCMDC-124822]	-65.25%
COc1cccc(-c2cc3nc4c(c(NCCCn5ccnc5)n3n2)CCCC4)c1 [TCMDC-124388]	-20.83%
COCCn1c(C)nc2ccccc2c1=O [TCMDC-124916]	-2.427%
CC(=O)Nc1ccc(CN2CCCN(c3cc(NC(=O)c4cccc(C)c4)ccn3)CC2)cc1 [TCMDC-134980]	8.133%
CCCC(CC)n1ccc2c3c(N)nc(N)nc3ccc21 (stereo not drawn) [TCMDC-137948]	17.27%
Cc1nnc2c(NC(=O)NC3CCCC3)cc3cc(-c4ccc(CN5CCN(C)CC5)cc4)ccc3n12 [TCMDC-136717]	93.03%
CC(=O)C1(c2ccccc2)CCN(CCC2(c3ccc(Cl)c(Cl)c3)CN(C(=O)CC(C)C)CCO2)CC1 (centres unmarked) [TCMDC-135324]	-34.64%

From article PMC4552634, “A New Set of Chemical Starting Points with Plasmodium falciparum Transmission-Blocking Potential for Antimalarial Drug Discovery” (PLoS ONE, 2015)
